# Data from PMC8384837, “Expanding the binding specificity for RNA recognition by a PUF domain”.
# Changes are numbered by the printed parent chain.
# Legend:
# Assay in all cases: yeast three-hybrid, YBZ-1, SC-Leu-His + 0.5 mM 3-AT, 4 days
# Conditions in all cases: tags: N-Gal4 AD-HA kept; label: inside an RPR1-promoter hybrid RNA with tandem MS2 sites; ssRNA
# PUM1 PUF domain R8-RYV = PUM1 PUF domain R8-RYV (Homo sapiens, UniProt Q14671 828-1176, N1122R;Q1126V)
# Method in brief: (§1)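 A centromeric plasmid in strain YBZ-1 co-expressed Pumilio-1 PUF domain libraries, randomized at the three base-contacting residues of each repeat, with matching RNA elements; the strain carries a LexA–MS2 coat fusion and a HIS3 reporter. After four days on SC-Leu (input) or SC-Leu-His + 0.5 mM 3-AT (selection), the repeat regions were PCR-amplified and Illumina-sequenced. The interaction score is the log change in variant frequency from input to selection, using log2 and a pseudocount of 1 where absent.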
# PUM1 PUF domain R8-PYY = PUM1 PUF domain R8-PYY (Homo sapiens, UniProt Q14671 828-1176, N1122P;Q1126Y)
# Method in brief: as §1
# PUM1 PUF domain R6-FWT = biological target: T1, PUM1 PUF domain R6-FWT (Homo sapiens, UniProt Q14671 828-1176, N1043F;Y1044W;Q1047T)
# T1 sequence: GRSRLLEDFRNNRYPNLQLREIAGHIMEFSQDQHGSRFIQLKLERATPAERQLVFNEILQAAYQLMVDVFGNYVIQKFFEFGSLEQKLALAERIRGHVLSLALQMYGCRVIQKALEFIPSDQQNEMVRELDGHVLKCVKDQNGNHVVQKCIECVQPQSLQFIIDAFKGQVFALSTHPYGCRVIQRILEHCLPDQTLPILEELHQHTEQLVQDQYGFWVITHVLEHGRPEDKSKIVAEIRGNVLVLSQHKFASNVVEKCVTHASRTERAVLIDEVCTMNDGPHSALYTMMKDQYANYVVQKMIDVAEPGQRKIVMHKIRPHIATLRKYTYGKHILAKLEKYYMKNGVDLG
# Method in brief: as §1
# PUM1 PUF domain R4-EHI = PUM1 PUF domain R4-EHI (Homo sapiens, UniProt Q14671 828-1176, N971E;Q975I)
# Method in brief: as §1
# PUM1 PUF domain R5-GTR = PUM1 PUF domain R5-GTR (Homo sapiens, UniProt Q14671 828-1176, C1007G;R1008T;Q1011R)
# Method in brief: as §1
# PUM1 PUF domain R5-SKN = PUM1 PUF domain R5-SKN (Homo sapiens, UniProt Q14671 828-1176, C1007S;R1008K;Q1011N)
# Method in brief: as §1
# PUM1 PUF domain R2-LFL = PUM1 PUF domain R2-LFL (Homo sapiens, UniProt Q14671 828-1176, N899L;Y900F;Q903L)
# Method in brief: as §1
# PUM1 PUF domain R6-VFH = biological target: T2, PUM1 PUF domain R6-VFH (Homo sapiens, UniProt Q14671 828-1176, N1043V;Y1044F;Q1047H)
# T2 sequence: T1 sequence with F216V, W217F, T220H
# Method in brief: as §1
# PUM1 PUF domain R6-LWE = biological target: T3, PUM1 PUF domain R6-LWE (Homo sapiens, UniProt Q14671 828-1176, N1043L;Y1044W;Q1047E)
# T3 sequence: T1 sequence with F216L, T220E
# Method in brief: as §1
# PUM1 PUF domain R3-RSV = PUM1 PUF domain R3-RSV (Homo sapiens, UniProt Q14671 828-1176, C935R;R936S;Q939V)
# Method in brief: as §1
sequence,measurement,setting,value
GGCUAGAACUAGUGGAUCCCCCGGCGCCCGGCGGCUCGAGCCCGGGUAAGCGUAAAUAGUCUGCAUGCCGCCGGGCGCCAUGCCUGCAGGUCGACUCUAGAAAACAUG,binding signal,PUM1 PUF domain R8-RYV,6.01 log2 enrichment (interaction score)
same,binding signal,PUM1 PUF domain R8-PYY,3.73 log2 enrichment (interaction score)
GGCUAGAACUAGUGGAUCCCCCGGCGCCCGGCGGCUCGAGCCCGGGUAAGUGUAAAUAGUCUGCAUGCCGCCGGGCGCCAUGCCUGCAGGUCGACUCUAGAAAACAUG,binding signal,PUM1 PUF domain R6-FWT,4.41 log2 enrichment (interaction score)
same,binding signal,PUM1 PUF domain R8-RYV,4.92 log2 enrichment (interaction score)
same,binding signal,PUM1 PUF domain R4-EHI,3.46 log2 enrichment (interaction score)
same,binding signal,PUM1 PUF domain R8-PYY,2.84 log2 enrichment (interaction score)
GGCUAGAACUAGUGGAUCCCCCGGCGCCCGGCGGCUCGAGCCCGGGUAAGUGUCAAUAGUCUGCAUGCCGCCGGGCGCCAUGCCUGCAGGUCGACUCUAGAAAACAUG,binding signal,PUM1 PUF domain R5-GTR,4.92 log2 enrichment (interaction score)
same,binding signal,PUM1 PUF domain R5-SKN,1.73 log2 enrichment (interaction score)
GGCUAGAACUAGUGGAUCCCCCGGCGCCCGGCGGCUCGAGCCCGGGUAAGUGUUAAUAGUCUGCAUGCCGCCGGGCGCCAUGCCUGCAGGUCGACUCUAGAAAACAUG,binding signal,PUM1 PUF domain R5-SKN,2.59 log2 enrichment (interaction score)
GGCUAGAACUAGUGGAUCCCCCGGCGCCCGGCGGCUCGAGCCCGGGUAAGUGUAAAAAGUCUGCAUGCCGCCGGGCGCCAUGCCUGCAGGUCGACUCUAGAAAACAUG,binding signal,PUM1 PUF domain R2-LFL,5.51 log2 enrichment (interaction score)
GGCUAGAACUAGUGGAUCCCCCGGCGCCCGGCGGCUCGAGCCCGGGUAAGUGAAAAUAGUCUGCAUGCCGCCGGGCGCCAUGCCUGCAGGUCGACUCUAGAAAACAUG,binding signal,PUM1 PUF domain R6-VFH,3.39 log2 enrichment (interaction score)
same,binding signal,PUM1 PUF domain R6-LWE,3.79 log2 enrichment (interaction score)
GGCUAGAACUAGUGGAUCCCCCGGCGCCCGGCGGCUCGAGCCCGGGUAAGUGUAAUUAGUCUGCAUGCCGCCGGGCGCCAUGCCUGCAGGUCGACUCUAGAAAACAUG,binding signal,PUM1 PUF domain R3-RSV,3.06 log2 enrichment (interaction score)
